Source: PubChem BioAssay
Where “and” joins values, the source holds several entries; their conditions need not be identical. Identical values can stand only once. Results filed as inconclusive are left out. Calls of active or inactive are those of the source.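 How the source made its calls, unless noted: active means normalized viability below 100% at a tested concentration; inactive means the rest.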

How the values were obtained:
[1] = P. berghei load reduction in hepatocytes – cell-based, HepG2, luciferase luminescence, HepG2 viability, primary screen (AID 624349; in the data active means parasite load remaining mostly below about 12%, no sharp cut-off; inactive means mostly above about 10%;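 further: 100% = mean of DMSO negative control wells on the same plate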); conditions: P. berghei liver stage in HepG2, luciferase luminescence, concentration not given here; parasite load remaining: stronger effect = lower value; viability: measured here: HepG2 viability without parasites
[2] = Wnt pathway potentiators raising nuclear beta-catenin – imaging, WNT3A-conditioned medium, mouse C2C12, NPC library, primary screen (AID 1117326; in the data active means nuclear beta-catenin stimulation mostly above about 4.2%, no sharp cut-off; inactive means mostly below about 10%); conditions: stronger effect = higher value
[3] = stimulators of insulin release from INS-1E, primary screen, cell-based, 5 mM glucose, NPC library (AID 1117329;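 active means compound raises insulin release from rat beta cells at 5 mM glucose, no numeric limit stated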); conditions: rat INS-1E insulin secretion, at 10 µM, stronger effect = higher value
[4] = growth inhibition of GSK3B-pretreated HCT116 cells – cell-based, CellTiter-Glo, 0.2 to 20 µM (AID 1117336;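 active means compounds lowering colon cancer cell viability after pretreatment blocking the GSK3B kinase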); conditions: HCT116 viability after GSK3B inhibitor, at 20 µM, stronger effect = higher value
[5] = inhibition of endothelial tube formation, primary screen, imaging, VEGF stimulated, CD31 staining, tube area, NPC library (AID 1117340;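 active means compound that reduces growth-factor-driven endothelial tube area in a mixed cell culture, no cutoff stated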); conditions: VEGF-stimulated ADSC/ECFC co-culture, at 10 µM, stronger effect = higher value
[6] = GLP1 release stimulators, primary, NCI-H716, NPC library (AID 1117341;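 active means compound raises GLP1 secretion from the human gut endocrine cells, with no numeric limit stated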); conditions: NCI-H716 cells, at 10 µM, stronger effect = higher value
[7] = HCT116 colon cancer cell growth inhibition, primary screen, CellTiter-Glo luminescence, NPC library (AID 1117342;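 active means compounds that lower survival of HCT116 colon cancer cells in the luminescence readout, no numeric limit stated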); conditions: at 20 µM (top of the series)
[8] = reduced SW480 viability measured with CellTiter-Glo, NPC library, primary (AID 1117343;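 active means compounds that lower viability of the colon cancer cells in the luminescence readout, with no numeric limit stated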); conditions: CellTiter-Glo luminescence; at 20 µM (top of the series) unless noted
[9] = NPC library primary testing for decreased DLD-1 cell viability via CellTiter-Glo (AID 1117346;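 active means compounds that lower survival of DLD-1 colon cancer cells in the luminescence readout, no cutoff given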); conditions: DLD-1 viability, CellTiter-Glo luminescence; at 20 µM (top of the series)
[10] = test system: Aerobactin synthetase IucA (Klebsiella pneumoniae); experiment: inhibition of K. pneumoniae IucA enzyme – biochemical, Tocris library, absorbance (AID 1345561; call rule not given here;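 further: 100% = enzyme without compound and 0% = no enzyme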); conditions: purified IucA enzyme assay, absorbance (OD) read-out; stronger effect = lower value;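 tested at 8 µM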
[11] = viability loss in pontine glioma line – cell-based, SU-DIPG-XVII, MIPE5.0, CellTiter-Glo, qHTS, dose response (AID 1347060; cut-off not given, nearly all actives have AC50 up to about 26 µM;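 further: cells exposed to compound for 48 hours before viability readout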); conditions: CellTiter-Glo ATP luminescence
[12] = viability loss in pontine glioma line – cell-based, SU-DIPG-XIII, MIPE4.0, CellTiter-Glo, qHTS, dose response (AID 1347061; cut-off not given, nearly all actives have AC50 up to about 37 µM;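 further: cells exposed to compound for 48 hours before readout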); conditions: CellTiter-Glo ATP luminescence
[13] = viability loss in pontine glioma line – cell-based, JHH-DIPG-1, MIPE4.0, CellTiter-Glo, qHTS, dose response (AID 1347062; cut-off not given, nearly all actives have AC50 up to about 27 µM); conditions: JHH-DIPG-1 viability, CellTiter-Glo ATP luminescence
[14] = growth inhibition of DIPG cells – cell-based, MIPE5.0 library, qHTS (AID 1347068; cut-off not given, nearly all actives have IC50 up to about 30 µM); conditions: SU-DIPG-XXV viability
[15] = viability loss with induced miR-34 in A549 – imaging, A549 dox-inducible miR-34, nuclei and caspase counts, primary screen (AID 1347080;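 active means compounds whose cell count with miR-34 switched on is under 0.7 times the count with it off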); conditions: A549 miR-34 inducible, Hoechst nuclei count, 48 h
[16] = MELAS cybrid and Rieske KO viability enhancers – cell-based, MELAS cybrids, Rieske KO mouse fibroblasts, CellTiter-Glo, primary screen (AID 1508586); conditions: low glucose;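 further: z relative to plate mean and SD of compound and empty wells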
[17] = drug combination growth inhibition, ovarian cancer – cell-based, oncology-focused library, rucaparib conditional, profiling panel (AID 1508598); conditions: patient-derived ovarian cancer cells, CellTiter-Glo viability, 144 h, stronger effect = lower value
[18] = molecular target: NAD(+) hydrolase SARM1 (Homo sapiens) (UniProt Q6SZW1); experiment: blocking NAD cleavage by SARM1 SAM-TIR – cell lysate, NAD-Glo luminescence (AID 1508614;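 active means compound whose remaining NAD level is above about 45 nM, limit read from the data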); conditions: SAM-TIR HEK293T lysate NADase, at 1 µM, stronger effect = higher value
[19] = galactose survival enhancers in mitochondrial complex I cybrids – cell-based, galactose medium, ATP luminescence, primary screen (AID 1645843;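 active means z-score of at least 1.8 in each of two replicates, scored against plate mean and spread of sample wells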;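 further: positive z means more ATP and so rescue of galactose-driven cybrid death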); conditions: complex I mutant cybrid cells, 72 h, stronger effect = higher value
[20] = EMT-state selective cytotoxicity in co-culture – imaging, PC-3E GFP, TEM4-18 mCherry, primary screen (AID 1345086;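 active means compounds killing one labelled cell type while sparing the other, by normalised counts and ratio limits, not self-fluorescent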;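 on all read-outs here: cells exposed to compound for 72 h before imaging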;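 on red/green cell ratio (normalised): normalised mesenchymal count divided by normalised epithelial count so high means epithelial killing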); conditions: PC-3E GFP / TEM4-18 mCherry co-culture, imaging cell counts, at 1 µM; for red/green cell ratio (normalised): actives lie on both sides, counts scaled to control wells, 1 = unselective
[21] = stronger effect = lower value, cell number ratio, induced over uninduced
[22] = measured here: relative caspase fold change +Dox/-Dox
[23] = measured here: total cells with miR-34 induction, stronger effect = lower value
[24] = measured here: total cells without miR-34 induction
[25] = measured here: epithelial PC-3E GFP cell survival
[26] = measured here: mesenchymal TEM4-18 mCherry cell survival

NAD(+) hydrolase SARM1 (Homo sapiens), sequence (Q6SZW1 whole entry, looked up): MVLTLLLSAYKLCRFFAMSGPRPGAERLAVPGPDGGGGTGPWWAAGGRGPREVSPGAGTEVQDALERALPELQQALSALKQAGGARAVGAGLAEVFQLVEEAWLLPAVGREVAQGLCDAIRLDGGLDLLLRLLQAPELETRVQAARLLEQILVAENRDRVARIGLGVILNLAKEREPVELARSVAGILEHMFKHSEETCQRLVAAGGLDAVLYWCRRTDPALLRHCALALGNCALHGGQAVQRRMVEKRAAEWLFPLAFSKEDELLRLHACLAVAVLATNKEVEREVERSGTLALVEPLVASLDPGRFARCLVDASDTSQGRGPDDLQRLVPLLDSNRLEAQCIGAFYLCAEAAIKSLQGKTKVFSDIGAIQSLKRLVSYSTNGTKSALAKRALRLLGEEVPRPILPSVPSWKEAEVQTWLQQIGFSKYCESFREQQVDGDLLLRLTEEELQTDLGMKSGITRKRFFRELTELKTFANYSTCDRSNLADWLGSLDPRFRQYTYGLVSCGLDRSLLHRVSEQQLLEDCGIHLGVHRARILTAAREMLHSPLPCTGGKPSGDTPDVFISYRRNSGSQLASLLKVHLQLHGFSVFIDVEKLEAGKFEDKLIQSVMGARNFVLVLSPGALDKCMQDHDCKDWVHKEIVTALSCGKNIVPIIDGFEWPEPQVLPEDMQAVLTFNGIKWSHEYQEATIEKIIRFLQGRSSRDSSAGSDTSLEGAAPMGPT

Nc1nc(Cl)nc2c1ncn2[C@@H]1O[C@H](CO)[C@@H](O)[C@@H]1F
1.45 and 0.847: fold change [15, 22]
-2.1: z-score ([16]; MELAS cybrid survival, CellTiter-Glo 48 h, stronger effect = higher value)
inactive: parasite load remaining [1] 11.2% | nuclear beta-catenin stimulation ([2]; at 10 µM) 30.8% | insulin secretion stimulation [3] 0.1% | GLP1 secretion stimulation [6] 0.3% | viability decrease (inhibition) [9] 43.5% | remaining activity [10] 104% | outcome [12] | outcome [13] | outcome [14] | fold change [15, 21] 1.02 and 0.96 | viability ([17]; at 0.000305 µM, OCI-C5x cells, with rucaparib 10 µM, 100% = cells with rucaparib alone) 115% | viability ([17]; at 0.000305 µM, OCI-C5x cells, without rucaparib) 107% | viability ([17]; at 0.000305 µM, OCI-P5x cells, with rucaparib 20 µM, 100% = cells with rucaparib alone) 116% | viability ([17]; at 0.000305 µM, OCI-P5x cells, without rucaparib) 113% | viability ([17]; at 0.00122 µM, OCI-C5x cells, with rucaparib 10 µM, 100% = cells with rucaparib alone) 118% | viability ([17]; at 0.00122 µM, OCI-C5x cells, without rucaparib) 113% | viability ([17]; at 0.00122 µM, OCI-P5x cells, with rucaparib 20 µM, 100% = cells with rucaparib alone) 112% | viability ([17]; at 0.00122 µM, OCI-P5x cells, without rucaparib) 109% | viability ([17]; at 0.00488 µM, OCI-C5x cells, with rucaparib 10 µM, 100% = cells with rucaparib alone) 116% | viability ([17]; at 0.00488 µM, OCI-C5x cells, without rucaparib) 110% | viability ([17]; at 0.00488 µM, OCI-P5x cells, with rucaparib 20 µM, 100% = cells with rucaparib alone) 115% | viability ([17]; at 0.00488 µM, OCI-P5x cells, without rucaparib) 118% | viability ([17]; at 0.0195 µM, OCI-C5x cells, with rucaparib 10 µM, 100% = cells with rucaparib alone) 113% | viability ([17]; at 0.0195 µM, OCI-C5x cells, without rucaparib) 112% | viability ([17]; at 0.0195 µM, OCI-P5x cells, with rucaparib 20 µM, 100% = cells with rucaparib alone) 111% | viability ([17]; at 0.0781 µM, OCI-P5x cells, with rucaparib 20 µM, 100% = cells with rucaparib alone) 111% | remaining NAD [18] 10 nM | z-score [19] -0.56 and -2.21
84%: viability [1]
2.02: z-score ([16]; Rieske KO mouse fibroblast survival, CellTiter-Glo 72 h)
3880 and 3040: cell count [15, 23]
17.4%: nuclear beta-catenin stimulation ([2]; stimulation, at 2 µM)
active: viability decrease [4] 44.1% | tube area decrease [5] 104% | inhibition of viability [7] 80.9% | viability decrease (inhibition) [8] 59.6% | AC50 [11] 332 nM | viability ([17]; at 0.0195 µM, OCI-P5x cells, without rucaparib) 95% | viability ([17]; at 0.0781 µM, OCI-C5x cells, with rucaparib 10 µM, 100% = cells with rucaparib alone) 98% | viability ([17]; at 0.0781 µM, OCI-C5x cells, without rucaparib) 78.6% | viability ([17]; at 0.0781 µM, OCI-P5x cells, without rucaparib) 84.8% | viability ([17]; at 0.313 µM, OCI-C5x cells, with rucaparib 10 µM, 100% = cells with rucaparib alone) 24% | viability ([17]; at 0.313 µM, OCI-C5x cells, without rucaparib) 24.6% | viability ([17]; at 0.313 µM, OCI-P5x cells, with rucaparib 20 µM, 100% = cells with rucaparib alone) 57.8% | viability ([17]; at 0.313 µM, OCI-P5x cells, without rucaparib) 29.3% | viability ([17]; at 1.25 µM, OCI-C5x cells, with rucaparib 10 µM, 100% = cells with rucaparib alone) 22.5% | viability ([17]; at 1.25 µM, OCI-C5x cells, without rucaparib) 23.9% | viability ([17]; at 1.25 µM, OCI-P5x cells, with rucaparib 20 µM, 100% = cells with rucaparib alone) 42.3% | viability ([17]; at 1.25 µM, OCI-P5x cells, without rucaparib) 20.5% | viability ([17]; at 5 µM, OCI-C5x cells, with rucaparib 10 µM, 100% = cells with rucaparib alone) 19.1% | viability ([17]; at 5 µM, OCI-C5x cells, without rucaparib) 19.7% | viability ([17]; at 5 µM, OCI-P5x cells, with rucaparib 20 µM, 100% = cells with rucaparib alone) 36.1% | viability ([17]; at 5 µM, OCI-P5x cells, without rucaparib) 18.2%
3820 and 3160: cell count [15, 24]

NC(=O)CCCCC1CCSS1 (stereo not given)
8370: cell count [15, 23]
1.01: fold change [15, 22]
0.82: normalised cell number [20, 26]
inactive: nuclear beta-catenin stimulation ([2]; at 10 µM) -0.8% | insulin secretion stimulation [3] -0.6% | viability decrease [4] -164% | tube area decrease [5] 18% | GLP1 secretion stimulation [6] -0.8% | inhibition of viability [7] -10.3% | viability decrease (inhibition) [8] -43.7% | viability decrease (inhibition) [9] -25.4% | red/green cell ratio (normalised) [20] 1.02 | fold change [15, 21] 0.89 | remaining NAD [18] 10 nM
0.81: normalised cell number [20, 25]
2.1%: nuclear beta-catenin stimulation ([2]; stimulation, at 2 µM)
9400: cell count [15, 24]

CC1(O)CCC(C(C)(C)O)CC1 (stereo not given)
8850: cell count [15, 24]
0.97: normalised cell number [20, 26]
inactive: nuclear beta-catenin stimulation ([2]; at 10 µM) -0.3% | insulin secretion stimulation [3] 1.4% | viability decrease [4] -1.3% | tube area decrease [5] 2.4% | GLP1 secretion stimulation [6] -5.3% | inhibition of viability [7] 1.1% | viability decrease (inhibition) [8] 5.7% | viability decrease (inhibition) [9] -8.9% | red/green cell ratio (normalised) [20] 1.09 | fold change [15, 21] 0.976 | remaining NAD [18] 10 nM
0.869: fold change [15, 22]
0.89: normalised cell number [20, 25]
1.1%: nuclear beta-catenin stimulation ([2]; stimulation, at 2 µM)
8640: cell count [15, 23]
